Results filed as inconclusive are left out. Calls of active or inactive are those of the source. Calls come from the whole dose curve; as a rule, active = well fitted cell-killing curve with a large enough effect in the repeat runs; inconclusive = weak or mixed curves; inactive = flat fitted curve, though single readings scatter.
% is set by controls: 0 for no effect and ±100 for the full control effect.

This test can be described thus: qHTS RealTime-Glo MT Cell Viability Assay in HepG2 cells - 24 hour (AID 1224867). Note: nearly all actives have a fitted effect of over 50% in size. Particulars: RealTime-Glo luminescence; series mostly up to 76.8 µM. From the text:
U.S. Tox21 Program National Center for Advancing Translational Sciences [NCATS] NIH Chemical Genomics Center [NCGC] U.S. Environmental Protection Agency [EPA] National Institutes of Environmental Health Sciences [NIEHS] National Toxicology Program [NTP] U.S. Food and Drug Administration [FDA] Tox21 Assay Overview: Measure of cell viability is critical in the cell-base assay. Analysis of cell viability is necessary for the characterization of cell responses to cytotoxic drugs and environmental stress. A RealTime-Glo MT Cell Viability Assay to monitor cell viability in real time of continues cell culture during 40 hours of compound treatment was used to screen Tox21 10K library compounds in HepG2 cells. The RealTime-Glo MT Cell Viability Assay is a nonlytic, homogeneous, bioluminescent method to measure cell viability in real time using a simple, plate-based method. The assay involves adding NanoLuc luciferase and a cell-permeant prosubstrate to cells in culture. Viable cells reduce the proprietary prosubstrate to generate a substrate for NanoLuc luciferase. This substrate diffuses from cells into the surrounding culture medium, where it is rapidly used by the NanoLuc Enzyme to produce a luminescent signal. The signal correlates with the number of viable cells, making the assay well suited for cytotoxicity studies.
Tox21 Assay Protocol Summary: The mixture of HepG2 cell suspension and reagents were dispensed at 600cells/6 ul/well in 1536-well tissue culture treated black solid bottom plates using a Multidrop dispenser. After the assay plates were incubated at a 37 C/5% CO2 incubator for 5 hours, 23 nL of compounds dissolved in DMSO, positive and negative controls was transferred to the assay plate by a pintool work station. The plates were incubated at 37 C for 40 hours. The luminescence intensity were measured at 0h, 8h, 16h, 24h, 32h and 40h time points using ViewLux plate reader during compound treatment.
In general terms: qHTS replaces the single test concentration by a dilution series.
With `CCCCCC/C=C/C(=O)OC`, the outcome was inactive.

As to `CCOc1cccc(N)c1`, the outcome was inactive. For the molecule `COC(C)(OC)OC`, the result was inactive. On to `O=C1c2ccccc2C(=O)c2cc(Cl)ccc21`, for which the activity change, negative = cytotoxicity was -1.65% [at 6.97 µM] (inactive). Turning to `NCCOCCN`, the call was inactive. On the same count and under the same terms, to `CC(=O)CC(=O)Nc1ccc(C)cc1C` belongs “inactive”; to `Nc1nnnn1-c1ccccc1`, “inactive”.

Regarding `CCCCCCC1(C)CCC(=O)O1` (stereo not given), the molecule was classed as inactive.

For `CCCCCc1cccc(=O)o1`, the result was inactive.

Take `C=CC(=O)OCC1CCCO1` (stereo not given): the outcome was inactive. In the case of `C[C@H]1[C@@H](c2ccccc2)NC(=O)N1C`, the call was inactive. Same read-out and setting: next, `CC(C)OC(=O)OCOP(=O)(CO[C@H](C)Cn1cnc2c(N)ncnc21)OCOC(=O)OC(C)C`: “inactive”; `CC1=NN(c2ccc(S(=O)(=O)O)cc2)C(=O)C1`: “inactive”. With `[O-][n+]1cccc(/C(Cl)=N/OC[C@@H](O)CN2CCCCC2)c1`, the result was inactive. For the molecule `CCC(C)OC(C)CC` (stereo not given), the result was inactive. Take `c1ccc(-c2nn[nH]n2)cc1`: the molecule was classed as inactive.

With `CCC(C)C(=O)OCCc1ccccc1` (stereo not given), the molecule was classed as inactive.

As for `NCc1ccc(S(N)(=O)=O)cc1`, the molecule was called inactive. With `N#Cc1cscn1`, the molecule was called inactive.

Turning to `CC(C)=CCC/C(C)=C/COC=O`, the molecule was called inactive. On the same count and under the same terms, to `CCNC(=O)NCc1cccc(Cl)c1` belongs “inactive”; to `CCCCCC(C)O` (stereo not given), “inactive”.

For `NCC1(Cc2noc(=O)[nH]2)CCCCC1`, the molecule was classed as inactive.

Turning to `CCC(C(=O)OCCN1CCOC(c2ccccc2)C1C)c1ccccc1` (stereo not given), the molecule was called inactive. Same read-out and setting: next, `CC(C)NC(=O)c1ccc(C=O)cc1`: “inactive”; `O=C(O)c1cc2ccccc2nc1C(=O)O`: “inactive”. Still for that read-out and setting: next, `CCC(=O)CC`: “inactive”; `CC(C)[C@H]1CC[C@H](C)C[C@@H]1O`: “inactive”. `CCn1cc(C(=O)O)c(=O)c2cnc(N3CCCC3)nc21`: the activity change, negative = cytotoxicity was 0.974% [at 6.97 µM] (inactive). For the molecule `COC(=O)c1cc(Cl)cc(Cl)c1`, the result was inactive. On the same count and under the same terms, next, `O=C(O)CSCC(=O)NC1CCSC1=O` (stereo not given): “inactive”; `COS(=O)(=O)O`: “inactive”.

In the case of `CCOC(CN1CCN(CC(C)C(=O)c2ccccc2)CC1)c1ccccc1` (stereo not given), the activity change, negative = cytotoxicity is -0.414% [at 15.8 µM] (inactive). With `O/N=C/C=N/O`, the result was inactive. Consider `CC(=O)OC(C)=O`, for which the molecule was called inactive. On the same count and under the same terms, to `C=C(C)[C@@H]1CC=C(C)C(=O)C1` belongs “inactive”; to `COc1c2occc2c(OC)c2c(=O)cc(C)oc12`, “inactive”. On to `CCCCOC(=O)[C@H](C)O`, for which the call was inactive. On the same count and under the same terms, next, `COP(=O)(O)OP(=O)(O)OC`: “inactive”.

As for `COC(=O)CCCCC(CCSS/C(CCO)=C(\C)N(C=O)Cc1cnc(C)nc1N)SC(C)=O` (stereo not given), the outcome was inactive.

The values are drawn from PubChem BioAssay (Tox21).
